Measured values reported in the supplement of paper PMC9254222.
Over roughly 1,100 compounds, “Renilla luciferase signal (cell health) relative to plate median” has its median near 0.97; the highest 2% begin near 1.6. The full list was thinned out, with the highest values kept by preference.

Tested on: HEK293T (UBE3A T485A transfected, BAR Wnt reporter)
Test: Renilla luciferase signal (cell health) relative to plate median (fold (linear ratio)); higher = higher Renilla signal
Settings: 24 h
Procedure, shortened: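 Each value averages four biological replicates in HEK293T cells grown at 4500 cells/well in DMEM with 10% FBS at 37°C and 5% CO2. The cells were transfected with a BAR firefly luciferase Wnt reporter, TK-Renilla and an expression plasmid, then four hours later robotically treated with the chemicals at 0.01–100 uM for 24 h. Dual-Glo luciferase signals were median-centred per plate, with the firefly/Renilla ratio reported as Wnt activity and raw Renilla as cell health.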

Row | SMILES | Renilla luciferase signal (concentration: 0.01 uM) | Renilla luciferase signal (concentration: 0.1 uM) | Renilla luciferase signal (concentration: 1 uM) | Renilla luciferase signal (concentration: 10 uM) | Renilla luciferase signal (concentration: 100 uM)
1 | Nc1ccc(Cc2ccc(N)cc2)cc1 [4,4'-Methylenedianiline] |  | 0.803 | 0.812 | 0.825 | 0.725
2 | ClC1=C(Cl)C2(Cl)C3C4CC(C5OC45)C3C1(Cl)C2(Cl)Cl (stereo not given) [Endrin] |  | 0.878 | 0.941 | 0.842 | 0.349
3 | COc1cc(Cl)c(OC)cc1Cl [Chloroneb] | 0.913 | 0.991 | 1.07 | 1.06 | 1.91
4 | CCNc1nc(NC(C)C)nc(SC)n1 [Ametryn] | 0.34 | 0.318 | 0.3 | 0.543 | 1.78
5 | COc1ccc(O)c(C(C)(C)C)c1 [2-tert-Butyl-4-methoxyphenol] |  | 0.947 | 0.971 | 1.22 | 1.03
6 | CCCCN(CC)c1c([N+](=O)[O-])cc(C(F)(F)F)cc1[N+](=O)[O-] [Benfluralin] | 1.12 | 0.838 | 0.99 | 0.917 | 1.31
7 | O=C(Nc1ccccc1-c1ccc(Cl)cc1)c1cccnc1Cl [Boscalid] | 0.775 | 0.848 | 0.903 | 0.818 | 1.24
8 | O=[N+]([O-])c1ccc(O)c([N+](=O)[O-])c1 [2,4-Dinitrophenol] |  | 1.15 | 1.11 | 0.966 | 0.305
9 | [N-]=[N+]=[N-].[Na+] [Sodium azide] |  | 1.11 |  |  | 1.29
10 | CCC(C)(C)c1ccc(O)c(C(C)(C)CC)c1 [2,4-Bis(2-methylbutan-2-yl)phenol] |  | 1.05 | 1.07 | 0.955 | 1.13
11 | COC(=O)NS(=O)(=O)c1ccc(N)cc1 [Asulam] | 1.08 | 1.11 | 0.923 | 0.97 | 2
12 | O=C(O)CNCP(=O)(O)O [Glyphosate] | 0.796 | 0.874 | 0.905 | 1.07 | 2.5
13 | CNC(=O)Oc1ccccc1OC(C)C [Propoxur] | 0.908 | 0.899 | 0.869 | 0.843 | 1.18
14 | Cc1c(F)c(F)c(COC(=O)C2C(/C=C(\Cl)C(F)(F)F)C2(C)C)c(F)c1F (stereo not given) [Tefluthrin] | 0.953 | 0.885 | 1.03 | 0.886 | 1.47
15 | O=C(O)c1nc(Cl)ccc1Cl [Clopyralid] | 0.962 | 0.828 | 0.985 | 1 | 1.8
16 | [N-]=[N+]=[N-].[Na+] [Sodium Azide] | 1.38 |  | 1.01 | 1.05 | 
17 | CC1=C(C(=O)Nc2ccccc2)SCCO1 [Carboxin] | 0.996 | 1.11 | 1.07 | 0.949 | 2.12
18 | CCOP(=S)(OCC)Oc1ccc2c(C)c(Cl)c(=O)oc2c1 [Coumaphos] | 1.01 | 1.11 | 1 | 1.04 | 0.717
19 | CN(C)C(=O)Nc1ccc(Cl)cc1 [Monuron] |  | 1.07 | 1.08 | 1.08 | 0.972
20 | O=S(=O)(O)C(F)(F)C(F)(F)C(F)(F)C(F)(F)C(F)(F)C(F)(F)C(F)(F)C(F)(F)F | 0.967 | 0.956 | 0.993 | 0.948 | 0.944
21 | O=P(Oc1ccccc1)(Oc1ccccc1)Oc1ccccc1 [Triphenyl phosphate] |  | 0.815 | 0.778 | 0.825 | 1.02
22 | OC(c1ccc(Cl)cc1)(c1cncnc1)c1ccccc1Cl (stereo not drawn) [Fenarimol] | 1.21 | 0.875 | 0.953 | 0.942 | 0.199

Row | SMILES | Renilla luciferase signal (concentration: 0.01 uM) | Renilla luciferase signal (concentration: 0.1 uM) | Renilla luciferase signal (concentration: 1 uM) | Renilla luciferase signal (concentration: 10 uM) | Renilla luciferase signal (concentration: 100 uM)
23 | CC(C)C1(C)N=C(c2nc3ccccc3cc2C(=O)O)NC1=O (stereo not given) [Imazaquin] | 1.09 | 1.09 | 1.07 | 1.06 | 1.38
24 | CC(C)(O)C(=O)Nc1ccc([N+](=O)[O-])c(C(F)(F)F)c1 [Hydroxyflutamide] |  | 0.949 | 0.928 | 0.775 | 0.129
25 | CCOP(=O)(OCC)Oc1cc(C)nc(C(C)C)n1 [Diazoxon] | 1.03 | 0.822 | 0.982 | 0.982 | 1.37
26 | CC(C)COC(=O)c1ccccc1C(=O)OCC(C)C [Diisobutyl phthalate] |  | 0.825 | 0.827 | 0.867 | 1.01
27 | CCCCCOC(=O)c1ccccc1C(=O)OCCCCC [Dipentyl phthalate] |  | 0.95 | 0.861 | 0.91 | 1.18
28 | CCN(CC)c1ccccc1 [N,N-Diethylaniline] |  | 1.07 | 1.06 | 1.09 | 1.47
29 | CNC(=S)[S-].O.O.O.[Na+] [Metam-sodium hydrate] | 1.32 | 1.02 | 1.07 | 1.06 | 1.67
30 | CC(C)OC(=O)Nc1cccc(Cl)c1 [Chlorpropham] | 0.728 | 0.618 | 0.828 | 0.81 | 0.766
31 | Nc1c(Cl)c(F)nc(OCC(=O)O)c1Cl [Fluroxypyr] | 1.01 | 1.05 | 0.92 | 1.02 | 1.09
32 | CCCCOC(=O)c1ccccc1C(=O)OCCCC [Dibutyl phthalate] | 1.02 | 1.04 | 1.02 | 1.03 | 0.11
33 | [Cl-].[Cl-].[Hg+2] [Mercuric chloride] |  | 0.533 | 0.402 | 0.153 | 0.0217
34 | ClC1=C(Cl)C2(Cl)C3C4CC(C5OC45)C3C1(Cl)C2(Cl)Cl (stereo not given) [Dieldrin] |  | 1.01 | 0.977 | 1.07 | 0.829
35 | C#CC(C)(C)NC(=O)c1cc(Cl)cc(Cl)c1 [Propyzamide] | 1.38 | 1.2 | 1.12 | 1.09 | 1.72
36 | CC(C)C1(C)N=C(c2ncccc2C(=O)O)NC1=O (stereo not given) [Imazapyr] | 0.822 | 0.714 | 0.895 | 0.959 | 1.42
37 | O=C1C2CC=CCC2C(=O)N1SC(Cl)(Cl)Cl (stereo not drawn) [Captan] | 1.19 | 1.04 | 0.975 | 1.02 | 0.036
38 | CC(C)(C)OOC(C)(C)C [Di-tert-butyl peroxide] |  | 1.07 | 0.922 | 1.09 | 1.12
39 | CCc1cnc(C2=NC(C)(C(C)C)C(=O)N2)c(C(=O)O)c1 (stereo not given) [Imazethapyr] | 1.11 | 0.962 | 0.96 | 0.991 | 1.58
40 | Cc1cc(O)ccc1Cl [4-Chloro-3-methylphenol] |  | 0.999 | 1.09 | 0.977 | 1.06
41 | CCSC(=O)N1CCCCCC1 [Molinate] | 0.998 | 0.899 | 0.905 | 1.04 | 1.8
42 | O=S1OCC2C(CO1)C1(Cl)C(Cl)=C(Cl)C2(Cl)C1(Cl)Cl (stereo not given) [Endosulfan] | 1.05 | 1.05 | 1.02 | 1.13 | 1.06
43 | ClC(Cl)(Cl)c1ccccc1 [Benzotrichloride] |  | 0.82 | 0.9 | 0.872 | 1.04
44 | COP(=O)(OC)O/C(C)=C/C(=O)N(C)C [Dicrotophos] | 1.19 | 1.16 | 0.994 | 1.09 | 1.78

Row | SMILES | Renilla luciferase signal (concentration: 0.01 uM) | Renilla luciferase signal (concentration: 0.1 uM) | Renilla luciferase signal (concentration: 1 uM) | Renilla luciferase signal (concentration: 10 uM) | Renilla luciferase signal (concentration: 100 uM)
45 | O=[N+]([O-])c1ccc(Cl)cc1 [1-Chloro-4-nitrobenzene] |  | 0.98 | 0.976 | 0.993 | 1.1
46 | CCC(C)(C)c1ccc(O)cc1 [4-(2-Methylbutan-2-yl)phenol] |  | 0.874 | 0.809 | 0.795 | 0.442
47 | CC(C)Oc1cccc(NC(=O)c2ccccc2C(F)(F)F)c1 [Flutolanil] | 0.958 | 0.913 | 0.934 | 0.913 | 1.07
48 | N#Cc1c(Cl)cccc1Cl [Dichlobenil] | 0.873 | 0.853 | 1.03 | 0.992 | 1.96
49 | CCOC1Oc2ccc(OS(C)(=O)=O)cc2C1(C)C (stereo not given) [Ethofumesate] | 0.946 | 1.07 | 0.964 | 0.843 | 1.01
50 | O=C(Nc1ccccc1)Nc1cnns1 [Thidiazuron] | 1.1 | 1.07 | 1 | 0.921 | 0.135
51 | CC1(C)C(C=C(Cl)Cl)C1C(=O)OC(C#N)c1ccc(F)c(Oc2ccccc2)c1 (stereo not drawn) [Cyfluthrin] | 1.01 | 1.31 | 1.27 | 0.975 | 1.1
52 | C1=Cc2cccc3cccc1c23 [Acenaphthylene] |  | 0.739 | 0.666 | 0.684 | 0.683
53 | CCCCOC(=O)c1ccccc1C(=O)O [Monobutyl phthalate] | 0.968 | 0.862 | 0.73 | 1.21 | 2.17
54 | CN(C)c1nc(=O)n(C2CCCCC2)c(=O)n1C [Hexazinone] | 0.842 | 0.839 | 0.85 | 0.916 | 1.2
55 | CCCCC(CC)COC(=O)CCCCC(=O)OCC(CC)CCCC (stereo not given) [Di(2-ethylhexyl) adipate] |  | 1.15 | 1.09 | 1.28 | 1.76
56 | CCCN(CCC)c1c([N+](=O)[O-])cc(S(N)(=O)=O)cc1[N+](=O)[O-] [Oryzalin] | 1.08 | 0.918 | 0.931 | 0.876 | 0.99
57 | CCCOc1nn(C(=O)[N-]S(=O)(=O)c2ccccc2C(=O)OC)c(=O)n1C.[Na+] [Propoxycarbazone-sodium] | 1.17 | 1.21 | 1.03 | 0.975 | 1.2
58 | CCCCC(CC)COC(=O)c1ccc(C(=O)OCC(CC)CCCC)c(C(=O)OCC(CC)CCCC)c1 (stereo not drawn) [Tris(2-ethylhexyl) trimellitate] |  | 0.879 | 0.991 | 0.972 | 1.2
59 | CO/C=C(/C(=O)OC)c1ccccc1COc1cccc(C(F)(F)F)n1 [Picoxystrobin] |  | 0.76 | 0.879 | 0.82 | 0.465
60 | C1CC2OC2CC1C1CO1 (stereo not given) [4-Vinyl-1-cyclohexene dioxide] |  | 0.978 | 0.971 | 0.856 | 0.459
61 | O=C(NC(=O)c1c(F)cccc1F)Nc1ccc(OC(F)(F)C(F)OC(F)(F)F)c(Cl)c1 (stereo not given) [Novaluron] | 1.08 | 0.982 | 0.998 | 0.935 | 1.48
62 | CCCCCCCCCc1ccc(O)cc1 [4-Nonylphenol, branched] |  | 1 | 0.945 | 1.06 | 0.973
63 | CCCCOC(=O)c1ccccc1C(=O)OCc1ccccc1 [Benzyl butyl phthalate] |  | 1.05 | 1.23 | 1.28 | 1.04
64 | Nc1c(Cl)cc([N+](=O)[O-])cc1Cl [Dicloran] | 0.651 | 0.765 | 0.894 | 0.77 | 0.167
